# Screening data (PubChem)
# ELG1 genotox = qHTS screen for small molecules that induce genotoxicity in human embryonic kidney (HEK293T) cells expressing luciferase-tagged ELG1; HEK293T ELG1-luciferase reporter, luminescence, 16 h; hit rate 1.3% among 330,000; AID 504466, 2011; Potency, µM (highest dose often 46 µM), hits mostly activators; note: nearly all actives have a fitted effect of over 60% in size
#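 Quantitative HTS format in 1536-well plates. HEK293T ELG1-luciferase reporter cells receive test compound and are incubated 16 hr at 37 °C, 5% CO2; ONE-Glo added, 30 min room temperature, then luminescence read.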
# SMN2 splice up = qHTS Assay for Enhancers of SMN2 Splice Variant Expression; HEK293 SMN2-luciferase splicing reporter, luminescence, 30-36 h; Potency, µM (titrated, usually from 46.1 µM), most hits filed as activators; hit rate 2.8% among 210,000; note: nearly all actives have a fitted effect of over 55% in size
#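 HEK293 cells carry an SMN2 […]–luciferase reporter in which exon 7 inclusion puts luciferase in frame. Cells were plated 10-12 h before compound addition, then incubated 30-36 h at 37C. ONE-Glo luminescence was read; sodium butyrate at 4.5 mM final served as control.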
# FLuc modulator = qHTS profiling assay for firefly luciferase inhibitor/activator using purifed enzyme and Km concentrations of substrates (counterscreen for miR-21 project) | Luciferin 4-monooxygenase (Photinus pyralis), P08659 | purified FLuc, Km substrates, luminescence inhibition | Potency, µM (highest dose often 57.5 µM), usual class: inhibitors | hit rate 6.9% among 360,000; note: nearly all actives have a fitted effect of over 55% in size
# Target sequence (P08659 whole entry, looked up): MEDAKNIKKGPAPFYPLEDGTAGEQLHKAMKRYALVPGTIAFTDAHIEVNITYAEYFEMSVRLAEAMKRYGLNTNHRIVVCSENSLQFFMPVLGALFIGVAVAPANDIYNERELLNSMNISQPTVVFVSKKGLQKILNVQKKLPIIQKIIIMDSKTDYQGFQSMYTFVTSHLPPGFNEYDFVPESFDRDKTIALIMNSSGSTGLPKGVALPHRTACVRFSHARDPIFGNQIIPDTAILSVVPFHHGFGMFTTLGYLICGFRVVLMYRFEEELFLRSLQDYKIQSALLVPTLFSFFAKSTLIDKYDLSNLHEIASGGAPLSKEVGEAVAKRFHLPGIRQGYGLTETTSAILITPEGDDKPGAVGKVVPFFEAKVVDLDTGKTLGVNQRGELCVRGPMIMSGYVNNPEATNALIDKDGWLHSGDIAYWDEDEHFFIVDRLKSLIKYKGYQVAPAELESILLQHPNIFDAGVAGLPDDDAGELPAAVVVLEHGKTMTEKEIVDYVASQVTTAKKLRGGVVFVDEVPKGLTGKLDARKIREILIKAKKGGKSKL
#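 Biochemical qHTS of compounds, final roughly 60 µM downward over six points, against 10 nM purified firefly luciferase using Km concentrations of substrates (10 uM D-luciferin, 10 uM ATP) in Tris acetate pH 7.5 buffer; luminescence output.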
# Rab9 prom act = qHTS Assay for Rab9 Promoter Activators; Huh7 Rab9 promoter-luciferase reporter, luminescence, 24 h; Potency, µM (series often up to 9.22 µM), actives largely listed as activators; hit rate 2.8% among 320,000; AID 485297, 2010; note: nearly all actives have a fitted effect of over 60% in size
#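 Rab9 promoter-driven luciferase in stably transfected Huh7 cells; 1500 cells/well rested 2 h, exposed to compound in DMSO for 24 h at 37 °C, 5% CO2. Luminescence read 10 min after adding luciferase reagent at ambient temperature.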
# NPC1 prom act = qHTS Assay for NPC1 Promoter Activators | Huh7 NPC1 promoter luciferase reporter, 24 h | Potency, µM (doses to about 9.22 µM), actives largely listed as activators | hit rate 2.4% among 320,000 | AID 485313, 2010; note: nearly all actives have a fitted effect of over 60% in size
#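 In 1536-well qHTS, Huh7 cells harboring an NPC1 promoter–luciferase construct received compound for 24 h; activation was quantified by luminescence following luciferase reagent addition.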
# Numbers stand for hits; 0 = inactive; ? = inconclusive; - = not tested or not shown; [ ] = remark or other dose. In the library only some 7.5% were active in any assay of this set; here they are far more common. Calls come from the whole dose curve; as a rule, active = well fitted curve in the direction sought with a large enough effect; inconclusive = small, poorly fitted or top-dose-only effect, or another doubt; inactive = no such curve, though single readings can be large; an effect the other way counts as inactive or inconclusive.
SMILES,ELG1 genotox,SMN2 splice up,FLuc modulator,Rab9 prom act,NPC1 prom act
CC1CCC/C(=C\Nc2ccc(C(=O)O)cc2)C1=O (configuration not stated),?,-,4.78µM,?,?
O=C(O)c1cccc(NN=C2c3ccccc3-c3ccccc32)c1,0,0,26.9µM,0,0
O=C(CNC(=O)c1ccccc1F)c1ccccc1,4.1µM,-,3.4µM,0.45µM,0.45µM
CCC(C)(C)NC(=O)CN(Cc1ccccc1Cl)C(=O)CCC(=O)Nc1cc(C)ccn1,0,-,0,0,0
COCC1=C2c3ccccc3[C@@H]3CNC(=O)C3(C(=O)OC)C[C@@H]2n2c(=O)n(-c3ccccc3)c(=O)n2C1 (some centres not stated),-,0,-,-,-
Cn1cc(CCC(=O)NCc2ccc(Cl)cc2)c2ccccc21,0,-,0,0,0
CCOc1cccc2sc(=NC(=O)c3ccco3)n(CC(=O)OC)c12,0,-,0,0,0
COc1ccc(C(=O)/C=C/c2ccc(O)cc2)cc1,0,-,8.49µM,0,0
COc1cc(/C=C/C(=O)c2ccc3c(c2)OCO3)cc(OC)c1OC,0,-,-,0,0
CC(C)NC(=O)c1ccc(Cn2c(=O)c3cccn3c3cccnc32)cc1,-,-,0,-,-
S=c1[nH]nc(-c2ccco2)n1/N=C/C(Cl)=C/c1ccccc1,?,-,?,1.58µM,3.55µM
Oc1ccc(/C=N/NC(=S)N/N=C/c2ccc(O)cc2)cc1,?,?,0.19µM,0,0
Cc1cc(S(=O)(=O)Nc2cccc(-c3ccc(N4CCOCC4)nn3)c2)c(C)cc1Cl,-,-,12µM,-,-
COc1ccc(Oc2nccc(-c3ccccc3)c2C#N)cc1,0,0,12µM,?,?
CCOc1cc(-c2noc(-c3cccnc3)n2)ccc1OC,0,0,0,0,0
O=C(c1cnn(C(=O)c2ccco2)c1)c1cc(F)ccc1O,0,-,-,-,-
O=C(Nc1ccc2nn(-c3ccccc3)nc2c1)c1ccc(Br)o1,?,0,0,0,0
CC(=O)c1cccc(NC(=S)NCCCCc2ccccc2)c1,0,-,0,0,0
COc1cc(/C=C2\SC(=S)N(c3cccnc3)C2=O)ccc1O,0,-,0,0,0
O=C1c2ccccc2C(O)(c2ncc[nH]2)N1CCc1ccccc1 (configuration not stated),0,0,0,0,0
CCn1c(C(=O)O)c(CC(=O)Nc2ccc(Br)cc2C)c2ccccc21,0,-,0,0,0
CC(C)c1ccccc1-n1c(SCc2cc(=O)oc3ccc4ccccc4c23)nnc1-c1cccnc1,0,0,0,0,0
CCC(=O)Nc1ccc2oc(-c3cccnc3)nc2c1,?,-,16.9µM,3.55µM,?
COc1ccc(CCC(=O)N2c3ccccc3CC2C)cc1 (configuration not stated),?,0,?,0,0
O=Nc1c(-c2c(O)[nH]c3ccccc23)[nH]c2ccccc12,-,12.6µM,-,?,4.61µM
SMILES,ELG1 genotox,SMN2 splice up,FLuc modulator,Rab9 prom act,NPC1 prom act
O=C(c1ccc2c(c1)OCO2)N1CCc2ccccc2C1,?,?,21.3µM,0,?
CCn1c(=N)c(C(=O)NC2CCCCC2)cc2c(=O)n3cc(C)ccc3nc21,-,0,0,-,-
CC1CCC(=O)N(CCC#N)CC1 (configuration not stated),0,-,0,0,0
O=c1[nH]c2ccccc2cc1-c1nnn(-c2ccc(F)cc2)n1,?,-,1.9µM,2.51µM,3.55µM
CC1(C)C(O)C=C[C@@]2(C)C1CC(=O)O[C@@]1(C)C3=CC(=O)OC(c4ccoc4)[C@]3(C)CCC21 (some centres not stated),-,0,-,-,-
Fc1ccc(-n2nnc(-c3cnc4ccccc4c3)n2)cc1,0.231µM,-,0.135µM,0.1µM,?
Cc1nc2cc(CO)ccc2n1C,0,0,0,0,0
